# According to PubChem BioAssay AID720492 (Broad Institute, 2013):
# Active and inactive are the calls of the source.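 How the source made its calls: active means unnormalized dose curve rising to cross level 40 at or below the top tested dose; inconclusive means flat fit at moderately raised activity, or poor fit; inactive means the rest.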
# Assay: miR-27b level by RT-PCR, dose response, miR-122 / miR-27b project, Huh7 cells, cherry-pick, activator set (AID 720492)
# Conditions: Huh7 miR-27b levels, qRT-PCR, 48 h; series mostly up to 35 µM; miR-27b level change (relative expression (fold, unnormalized)): at the top concentration
row,SMILES,"miR-27b level change (relative expression (fold, unnormalized))"
1,CCCC#Cc1ccc2c(c1)O[C@H](CN(C)C(=O)COC)[C@H](C)CN([C@@H](C)CO)S2(=O)=O,0.45 (inactive)
2,C[C@H]1CN([C@@H](C)CO)C(=O)c2cc(C#Cc3ccccc3F)cnc2O[C@@H]1CN(C)C(=O)C1CCCCC1,0.511 (inactive)
3,CO[C@@H]1CN(C)C(=O)c2cc(NC(=O)c3cccc(Oc4ccccc4)c3)ccc2OC[C@H](C)NC[C@@H]1C,0 (inactive)
4,CO[C@@H]1CN(C)C(=O)c2cc(NS(=O)(=O)c3ccc(Oc4ccccc4)cc3)ccc2OC[C@H](C)NC[C@@H]1C,1.39 (inactive)
5,COc1ccc(-c2cnc3c(c2)C(=O)N([C@@H](C)CO)C[C@H](C)[C@H](CN(C)S(=O)(=O)c2ccc(OC)cc2)O3)cc1,0.716 (inactive)
6,C[C@@H]1CN([C@H](C)CO)S(=O)(=O)c2ccc(C#Cc3ccncc3)cc2O[C@@H]1CN(C)C(=O)C1CCOCC1,0.443 (inactive)
7,CN1C(=O)c2cc(NC(=O)c3cccc(F)c3)ccc2OC[C@@H]2O[C@@H](CC(=O)O)CC[C@H]21,0.836 [at 30 µM] (inactive)
8,C[C@H](CO)N1C[C@H](C)[C@H](CN(C)C(=O)C2CCOCC2)Oc2cc(C#Cc3ccncc3)ccc2S1(=O)=O,0.279 (inactive)
9,COCC(=O)N(C)C[C@@H]1Oc2ncc(-c3ccc(C#N)cc3)cc2C(=O)N([C@@H](C)CO)C[C@@H]1C,0.903 (inactive)
10,Cc1cccc(NC(=O)Nc2ccc3c(c2)C(=O)N(C)[C@@H]2CC[C@H](CC(=O)NCc4ccccc4Cl)O[C@H]2CO3)c1,1.04 (inactive)
11,C/C=C/c1cnc2c(c1)C(=O)N([C@@H](C)CO)C[C@H](C)[C@H](CN(C)S(=O)(=O)c1ccc(OC)cc1)O2,1.02 (inactive)
12,C[C@@H]1CN([C@@H](C)CO)S(=O)(=O)c2ccc(C#Cc3ccncc3)cc2O[C@@H]1CN(C)C(=O)C1CCOCC1,0.541 (inactive)
13,C[C@H]1CN([C@@H](C)CO)C(=O)c2cc(-c3ccc(C#N)cc3)cnc2O[C@H]1CN(C)C(=O)Nc1ccc(C(F)(F)F)cc1,0.634 (inactive)
14,CO[C@@H]1CN(C)C(=O)c2cc(NC(=O)c3ccc4c(c3)OCO4)ccc2OC[C@H](C)NC[C@@H]1C,1.01 (inactive)
15,COc1cccc(C(=O)Nc2ccc3c(c2)C(=O)N(C)C[C@@H](OC)[C@@H](C)CN[C@@H](C)CO3)c1,1.08 (inactive)
16,C[C@H]1CN([C@@H](C)CO)C(=O)c2cc(-c3ccc(C#N)cc3)cnc2O[C@H]1CN(C)Cc1cncnc1,0.64 (inactive)
17,COCC(=O)N(C)C[C@H]1Oc2cc(-c3ccccc3F)ccc2S(=O)(=O)N([C@@H](C)CO)C[C@H]1C,0.955 (inactive)
18,C[C@H]1CN([C@@H](C)CO)C(=O)c2cc(C#Cc3ccccc3F)cnc2O[C@H]1CN(C)C(=O)C1CCCCC1,0.998 (inactive)
19,CN1C(=O)c2cc(NC(=O)c3cccc(F)c3)ccc2OC[C@@H]2O[C@@H](CC(=O)O)CC[C@@H]21,1.95 (inactive)
20,C[C@@H]1CN([C@H](C)CO)S(=O)(=O)c2ccc(C#Cc3ccncc3)cc2O[C@H]1CN(C)C(=O)C1CCOCC1,0.63 (inactive)
21,Cc1cccc(NC(=O)Nc2ccc3c(c2)C(=O)N(C)[C@@H]2CC[C@@H](CC(=O)NCc4ccccc4Cl)O[C@H]2CO3)c1,0.77 (inactive)
